Measurements: PubChem BioAssay (NCI)
This is part of a sample that, as a whole, favours compounds with a hit. Of some 79,000 tested, about 15% had one in any assay. Activity calls are given as the source filed them. No stated cut-off is given here; in the data, active means growth inhibition above about 70%; inactive means the rest.

How the values were obtained:
[1] = NCI Yeast Anticancer Drug Screen. Data for the rad52 strain (AID 147);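 further: 0% = growth of vehicle-treated control cultures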; details: S. cerevisiae rad52 mutant growth inhibition, hits give high values
Procedure, shortened: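 Vehicle-treated cultures served as the reference for growth inhibition of compound-exposed yeast bearing a DNA repair mutation.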

[2] = NCI Yeast Anticancer Drug Screen. Data for the wt1 strain (AID 149);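 further: 0% = growth of vehicle-treated wt1 cultures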; details: S. cerevisiae wt1 strain (SPY 50644) growth inhibition, hits give high values
Procedure, shortened: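 Each compound is tested on wt1 yeast and the loss of growth versus vehicle gives the inhibition value.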

[3] = NCI Yeast Anticancer Drug Screen. Data for the rad50EPP+ strain (AID 151);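 further: 0% = growth of vehicle-treated control cultures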; details: S. cerevisiae rad50 mutant strain, hits give high values
Procedure, shortened: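 In this screen, rad50EPP+ yeast were exposed to compounds. Growth inhibition was scored against vehicle-treated controls.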

[4] = NCI Yeast Anticancer Drug Screen. Data for the mgt1 strain (AID 153); details: S. cerevisiae mgt1 mutant growth inhibition, hits give high values
Procedure, shortened: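 mgt1 strain exposed; growth vs vehicle control recorded as inhibition.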

[5] = NCI Yeast Anticancer Drug Screen. Data for the rad50 strain (AID 155);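 further: 0% = growth of vehicle-only cultures of the same strain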; details: S. cerevisiae rad50 strain growth inhibition, hits give high values
Procedure, shortened: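 Vehicle-treated cultures provide the reference for the growth inhibition reported for compound-exposed, repair-deficient yeast.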

[6] = NCI Yeast Anticancer Drug Screen. Data for the mec2-1 strain (AID 157); details: S. cerevisiae mec2-1 strain, hits give high values
Procedure, shortened: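 Vehicle-treated cultures served as reference for growth inhibition of compound-exposed mec2-1 yeast.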

[7] = NCI Yeast Anticancer Drug Screen. Data for the rad14 strain (AID 159);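 further: 0% = growth of vehicle-treated control cultures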; details: S. cerevisiae rad14 strain growth inhibition, hits give high values
Procedure, shortened: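 Inhibition of growth is reported for a repair-deficient yeast mutant following compound treatment, calculated relative to cultures that received vehicle.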

[8] = NCI Yeast Anticancer Drug Screen. Data for the sgs1 mgt1 strain (AID 161);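 further: 0% = growth of cultures given vehicle only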; details: S. cerevisiae sgs1 mgt1 strain, hits give high values
Procedure, shortened: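 Mutant yeast exposed to compound; growth scored against vehicle-only wells.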

[9] = NCI Yeast Anticancer Drug Screen. Data for the cln2 rad14 strain (AID 165);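 further: 0% = growth equal to vehicle treated cultures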; details: S. cerevisiae cln2 rad14 strain, hits give high values
Procedure, shortened: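 Each compound was tested on cln2 rad14 yeast. Inhibition of growth was calculated against vehicle-exposed controls.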

[10] = NCI Yeast Anticancer Drug Screen. Data for the bub3 strain (AID 167); details: S. cerevisiae bub3 mutant strain, hits give high values
Procedure, shortened: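 Mutant yeast screening strain plus compound; vehicle-treated cultures serve as the 0% inhibition reference.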

[11] = NCI Yeast Anticancer Drug Screen. Data for the wt2 strain (AID 169); details: S. cerevisiae wt2 strain growth inhibition, hits give high values
Procedure, shortened: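 Inhibition of yeast growth was determined after compound treatment, normalised to controls receiving only vehicle.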

[12] = NCI Yeast Anticancer Drug Screen. Data for the mlh1 strain (AID 171);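 further: 0% = growth of vehicle-treated control cultures of the same strain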; details: S. cerevisiae mlh1 strain growth inhibition, hits give high values
Procedure, shortened: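 Vehicle-normalised growth inhibition of a repair- or checkpoint-altered yeast strain following compound treatment.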

[13] = NCI Yeast Anticancer Drug Screen. Data for the sgs1 strain (AID 173);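 further: 0% = growth of vehicle-only control cultures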; details: S. cerevisiae sgs1 mutant, hits give high values
Procedure, shortened: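 Screen format: yeast with repair or checkpoint alterations, compound exposure, growth read relative to vehicle.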

[14] = NCI Yeast Anticancer Drug Screen. Data for the mlh1 rad18 strain (AID 175); details: S. cerevisiae mlh1 rad18 strain growth inhibition, hits give high values
Procedure, shortened: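 Vehicle-treated cultures served as the reference for growth inhibition in a yeast strain carrying DNA damage repair alterations exposed to each compound.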

[15] = NCI Yeast Anticancer Drug Screen. Data for the CLN2oe strain (AID 163);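 further: 0% = growth of vehicle-only control cultures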; details: S. cerevisiae CLN2oe strain, hits give high values
Procedure, shortened: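 Inhibition relative to vehicle-treated yeast is reported. Cells: strain with genetic alteration in cell-cycle control, grown with compound.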

[16] = NCI Yeast Anticancer Drug Screen. Data for the rad18 strain (AID 177); details: S. cerevisiae rad18 mutant growth inhibition, hits give high values
Procedure, shortened: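 Test articles were incubated with altered yeast defective in DNA damage repair. Results are given as inhibition of growth versus vehicle.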

[17] = at 5.0 µM (retest, dose inferred, filed as 0.5)
[18] = at 50.0 µM (retest, dose inferred, filed as 5.0)

Measured: growth inhibition

COCCOC(=O)CCn1cc(F)c(=O)[nH]c1=O
inactive: [1]; at 1.2 µM -1% | [1]; at 3.7 µM -1% | [1]; at 11.0 µM 11% | [1]; at 33.0 µM 31% | [1]; at 100.0 µM 62% | [2]; at 1.2 µM 0% | [2]; at 3.7 µM 3% | [2]; at 11.0 µM 7% | [2]; at 33.0 µM 12% | [2]; at 100.0 µM 23% | [3]; at 1.2 µM -3% | [3]; at 3.7 µM 3% | [3]; at 11.0 µM 27% | [3]; at 33.0 µM 67% | [4]; at 1.2 µM -1% | [4]; at 3.7 µM 7% | [4]; at 11.0 µM 16% | [4]; at 33.0 µM 48% | [5]; at 1.2 µM -5% | [5]; at 3.7 µM -11% | [5]; [17] 24% | [5]; at 11.0 µM 0% | [5]; at 33.0 µM 34% | [5]; at 50.0 µM 64.1% | [5]; at 100.0 µM 61% | [6]; at 1.2 µM -1% | [6]; at 3.7 µM 3% | [6]; [17] 5% | [6]; at 11.0 µM 13% | [6]; at 33.0 µM 48% | [7]; at 1.2 µM -3% | [7]; at 3.7 µM 0% | [7]; at 11.0 µM 7% | [7]; at 33.0 µM 14% | [7]; at 100.0 µM 34% | [8]; [17] 27% | [9]; [17] 22% | [9]; [18] 40% | [9]; at 50.0 µM 36.8% | [10]; at 1.2 µM 0% | [10]; at 3.7 µM 3% | [10]; [17] -8% | [10]; at 11.0 µM 7% | [10]; at 33.0 µM 5% | [10]; [18] 11% | [10]; at 50.0 µM 17.8% | [10]; at 100.0 µM 17% | [11]; at 1.2 µM -1% | [11]; at 3.7 µM 2% | [11]; at 11.0 µM 14% | [11]; at 33.0 µM 48% | [12]; at 1.2 µM 3% | [12]; at 3.7 µM 9% | [12]; at 11.0 µM 18% | [12]; at 33.0 µM 53% | [13]; at 1.2 µM 1% | [13]; at 3.7 µM 12% | [13]; at 11.0 µM 36% | [14]; [17] 13% | [14]; [18] 51% | [14]; at 50.0 µM 62.9%
active: [3]; at 100.0 µM 85% | [4]; at 100.0 µM 80% | [5]; [18] 70% | [6]; [18] 78% | [6]; at 50.0 µM 83.5% | [6]; at 100.0 µM 83% | [8]; [18] 82% | [8]; at 50.0 µM 91.7% | [11]; at 100.0 µM 76% | [12]; at 100.0 µM 77% | [13]; at 33.0 µM 76% | [13]; at 100.0 µM 88%

O=[N+]([O-])c1ccc(=S)[nH]c1
inactive: [1]; at 1.2 µM 1% | [1]; at 3.7 µM 0% | [1]; at 11.0 µM -1% | [1]; at 33.0 µM 49% | [2]; at 1.2 µM -1% | [2]; at 3.7 µM -2% | [2]; at 11.0 µM -6% | [2]; at 33.0 µM 13% | [3]; at 1.2 µM 0% | [3]; at 3.7 µM -2% | [3]; at 11.0 µM 23% | [4]; at 1.2 µM -3% | [4]; at 3.7 µM -2% | [4]; at 11.0 µM 1% | [4]; at 33.0 µM 34% | [5]; at 1.2 µM 0% | [5]; at 3.7 µM -6% | [5]; [17] -5% | [5]; at 11.0 µM -5% | [5]; at 33.0 µM 28% | [6]; at 1.2 µM -2% | [6]; at 3.7 µM -1% | [6]; [17] -9% | [6]; at 11.0 µM -5% | [6]; at 33.0 µM 60% | [7]; at 1.2 µM -5% | [7]; at 3.7 µM -6% | [7]; at 11.0 µM -5% | [7]; at 33.0 µM 42% | [8]; [17] 32% | [15]; at 1.2 µM -1% | [15]; at 3.7 µM -8% | [15]; at 11.0 µM -8% | [15]; at 33.0 µM -10% | [15]; at 100.0 µM 67% | [10]; at 1.2 µM -6% | [10]; at 3.7 µM -7% | [10]; [17] 10% | [10]; at 11.0 µM -6% | [10]; at 33.0 µM 54% | [11]; at 1.2 µM 0% | [11]; at 3.7 µM 1% | [11]; at 11.0 µM 2% | [11]; at 33.0 µM 39% | [12]; at 1.2 µM 0% | [12]; at 3.7 µM 1% | [12]; at 11.0 µM 1% | [12]; at 33.0 µM 52% | [13]; at 1.2 µM 0% | [13]; at 3.7 µM 4% | [13]; at 11.0 µM 17% | [14]; [17] 51% | [16]; at 1.2 µM -1% | [16]; at 3.7 µM 0% | [16]; at 11.0 µM -5% | [16]; at 33.0 µM 40%
active: [1]; at 100.0 µM 93% | [2]; at 100.0 µM 78% | [3]; at 33.0 µM 85% | [3]; at 100.0 µM 97% | [4]; at 100.0 µM 93% | [5]; [18] 99% | [5]; at 50.0 µM 98.8% | [5]; at 100.0 µM 86% | [6]; [18] 88% | [6]; at 50.0 µM 99.4% | [6]; at 100.0 µM 99% | [7]; at 100.0 µM 99% | [8]; [18] 100% | [8]; at 50.0 µM 98.2% | [10]; [18] 98% | [10]; at 50.0 µM 99.3% | [10]; at 100.0 µM 98% | [11]; at 100.0 µM 93% | [12]; at 100.0 µM 96% | [13]; at 33.0 µM 76% | [13]; at 100.0 µM 99% | [14]; [18] 99% | [14]; at 50.0 µM 93.1% | [16]; at 100.0 µM 94%
